THP-1 cell loss data for 35 compounds are collected here from the supplement of paper PMC7530171.

Structures can show the parent of a compound that is named as a salt. ± gives the standard deviation.

This assay has as its system THP-1. The assay can be described thus: THP-1 cell loss relative to DMSO control; higher = more host cell loss (toxicity); extreme values may be limits of the assay. To be noted: 10 µM; 4 days; infection: M. tuberculosis H37Rv. As to the method:
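OICR kinase inhibitor library screened in duplicate at 10 uM against M. tuberculosis-infected THP-1 macrophages, 4 days at 37 C. THP-1 cell loss (cytotoxicity or loss of adherence) was quantified from Hoechst-stained nuclei counts by high-content imaging and normalised to the 1% DMSO control; 100 = complete loss of host cells.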
On to `O=c1c(O)c(-c2ccc(O)c(O)c2)oc2cc(O)cc(O)c12` [Quercetin], for which the THP-1 cell loss was 12.8 ± 2.6%.

Consider `O=S(=O)(c1cccc2cnccc12)N1CCCNCC1` [Fasudil HCl], for which the THP-1 cell loss was 0.204 ± 0.29%.

`C=CCn1c(=O)c2cnc(Nc3ccc(N4CCN(C)CC4)cc3)nc2n1-c1cccc(C(C)(C)O)n1` came in with a THP-1 cell loss of 37 ± 4.8%. In the case of `Cc1cccc(-c2[nH]c(C(C)(C)C)nc2-c2ccc3c(c2)OCO3)n1` it was 74 ± 1.8%; in that of `CN(C)c1ccc(/C=C2/C(=O)Nc3ccccc32)cc1`, 20.5 ± 18%. In the case of `c1ccc(-c2n[nH]c3c2oc2ccccc23)cc1` it was 9.81 ± 5.6%; in that of `Fc1ccc(Cl)cc1-c1nc(Nc2ccncc2)c2nccnc2n1`, 7.31 ± 3.9%; in that of `CN1CCC(COc2cnc(-c3cccc(Cn4nc(-c5cccc(C#N)c5)ccc4=O)c3)nc2)CC1`, 90.4 ± 14%. In the case of `CN(C)c1cc2c(Nc3ccc4c(cnn4Cc4ccccc4)c3)ncnc2cn1` it was 62.6 ± 18%; in that of `O=c1[nH]ccc2c(S(=O)(=O)N3CCCNCC3)cccc12` [HA 1100 hydrochloride], 0%. Turning to `Clc1ccc(Nc2nnc(Cc3ccncc3)c3ccccc23)cc1` [Vatalanib dihydrochloride], the THP-1 cell loss is 39.2 ± 3.4%. To `CCc1cncnc1N1CCN(Cc2nc3ccc(C(F)(F)F)cc3[nH]2)CC1` belongs 92.6 ± 10%; to `N#C/C(=C\c1ccc(O)c(O)c1)C(=O)NCc1ccccc1`, 0.71 ± 1%; to `Cc1cn(-c2cc(NC(=O)c3ccc(C)c(Nc4nccc(-c5cccnc5)n4)c3)cc(C(F)(F)F)c2)cn1` [Nilotinib], 75.3 ± 35%.

The compound `Cc1ccc([N+](=O)[O-])cc1S(=O)(=O)N(C)/N=C/c1cnc2ccc(Br)cn12` [PIK-75 hydrochloride] yielded a THP-1 cell loss of 100%. In the case of `Oc1ccc(Nc2nc(-c3ccc(Cl)cc3)cs2)cc1` [2-(p-Hydroxyanilino)-4-(p-chlorophenyl) thiazole] it was 100%; in that of `CC(=O)Nc1cccc(-n2c(=O)n(C3CC3)c(=O)c3c(Nc4ccc(I)cc4F)n(C)c(=O)c(C)c32)c1`, 100%. To `CCN(CC)CCCCNc1ncc2cc(-c3cc(OC)cc(OC)c3)c(NC(=O)NC(C)(C)C)nc2n1` belongs 8.25 ± 12%; to `c1cc(-c2cnn3cc(-c4ccc(OCCN5CCCCC5)cc4)cnc23)ccn1` [Dorsomorphin dihydrochloride], 100%; to `COc1cc2/c(=N/c3ccc(Br)cc3F)nc[nH]c2cc1OCC1CCN(C)CC1` [Vandetanib], 40.7 ± 6.5%. As to `Oc1ccc(-c2nc(-c3ccc(F)cc3)c(-c3ccncc3)[nH]2)cc1`, the THP-1 cell loss amounted to 8.45 ± 0.56%. In the case of `COc1cc2c(Oc3ccc(NC(=O)C4(C(=O)Nc5ccc(F)cc5)CC4)cc3F)ccnc2cc1OCCCN1CCOCC1` it was 100%.

As to `CC[C@@H]1C(=O)N(C)c2cnc(Nc3ccc(C(=O)N[C@H]4CC[C@H](N5CCN(CC6CC6)CC5)CC4)cc3OC)nc2N1C(C)C`, the THP-1 cell loss was found to be 100%.

Consider `COc1ccc(-c2cc3nccn3c(Nc3ncccc3C(N)=O)n2)cc1OC` [BAY 61-3606 hydrochloride], for which the THP-1 cell loss came out at 100%. To `CNS(=O)(=O)Nc1nccc(Cc2c(C)c3ccc(Oc4ncccn4)cc3oc2=O)c1F` belongs 100%; to `CC(C)(C)c1cnc(CSc2cnc(NC(=O)C3CCNCC3)s2)o1`, 100%; to `CCN(CCCOc1ccc2c(Nc3cc(CC(=O)Nc4cccc(F)c4)[nH]n3)ncnc2c1)CCOP(=O)(O)O`, 7.93 ± 5.5%. To `CN(c1ccccc1CNc1nc(Nc2ccc3c(c2)CC(=O)N3)ncc1C(F)(F)F)S(C)(=O)=O` belongs 100%; to `CN1CC[C@H](c2c(O)cc(O)c3c(=O)cc(-c4ccccc4Cl)oc23)[C@H](O)C1` [Alvocidib], 100%; to `CN1CCN(CCOc2cc(OC3CCOCC3)c3c(Nc4c(Cl)ccc5c4OCO5)ncnc3c2)CC1`, 20.5 ± 7%. In the case of `CCOc1cc(/C=C(\C#N)C(N)=O)cc(CSc2ccccc2)c1O` it was 10.3 ± 14%; in that of `COc1cc(OC2CCN(C)CC2)ccc1Nc1ncc2c(n1)n(C1CCCC1)c(=O)n2C`, 87.6 ± 18%.

Compound `CCN(CC)CCNC(=O)c1ccc2nc(-c3ccccc3)c(-c3ccc(CN4CCC(n5c(=O)[nH]c6ccccc65)CC4)cc3)nc2c1` [Merck-22-6] gave a THP-1 cell loss of 100%. For the compound `Cn1cc(-c2ccc3nnc(Sc4ccc5ncccc5c4)n3n2)cn1`, the THP-1 cell loss came to 10.4 ± 3.7%. To `CC(C)N(CCC(=O)c1ccc2ccccc2c1)Cc1ccccc1` belongs 3.99 ± 5.6%.
